Compound activity from PubChem BioAssay.
Rows were chosen to be rich in hits. Some 7.3% of all compounds tested hit in one or more screens of this group.
uPA surface inh – qHTS for Inhibitors of Cell Surface uPA Generation. cell surface uPA generation assay, qHTS. Potency, µM (titrated, usually from 38.3 µM), hits mostly inhibitors. 330,000 tested, 0.31% active. AID 540303, 2011; active = well fitted inhibition curve with a large enough effect; inconclusive = small, poorly fitted or top-dose-only effect; inactive = no such curve, though single readings can be large or run the other way; tested in mouse RAW 264.7 cells; note: nearly all actives have a fitted effect of over 55% in size
ELG1 genotox – qHTS screen for small molecules that induce genotoxicity in human embryonic kidney (HEK293T) cells expressing luciferase-tagged ELG1 | 330,000 tested, 1.3% active | Potency, µM (doses to about 46 µM), usual class: activators | HEK293T ELG1-luciferase reporter, luminescence, 16 h; note: nearly all actives have a fitted effect of over 60% in size
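ELG1-luciferase HEK293T cells, 2,000/well; compound pinned in; 16 hr, 37 °C, 5% CO2; ONE-Glo, 30 min RT; luminescence on CCD imager.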
NPC1 prom act – qHTS Assay for NPC1 Promoter Activators | 320,000 tested, 2.4% active | Potency, µM (doses to about 9.22 µM), actives largely listed as activators | Huh7 NPC1 promoter luciferase reporter, 24 h; note: nearly all actives have a fitted effect of over 60% in size
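Quantitative HTS used a cell-based reporter: Huh7 cells stably bearing the NPC1 promoter upstream of luciferase were treated with compounds for 24 h, and promoter activation was read as luminescence.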
SMN2 splice enh – qHTS Assay for Enhancers of SMN2 Splice Variant Expression; Potency, µM (top dose mostly 46.1 µM), usual class: activators; AID 1458, 2008; HEK293 SMN2-luciferase splicing reporter, luminescence, 30-36 h; 210,000 tested, 2.8% active; note: nearly all actives have a fitted effect of over 55% in size
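HEK293 cells carry an SMN2 minigene-luciferase reporter in which exon 7 inclusion puts luciferase in frame. Cells were seeded at 2000 cells/well, attached for 10-12 hours, then exposed to compounds for 30-36 hours at 37C before ONE-Glo luminescence.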
FLuc modulator – qHTS profiling assay for firefly luciferase inhibitor/activator using purifed enzyme and Km concentrations of substrates (counterscreen for miR-21 project). purified FLuc, Km substrates, luminescence inhibition. Potency, µM (highest dose often 57.5 µM), most hits filed as inhibitors. 360,000 tested, 6.9% active. AID 588342, 2011; note: nearly all actives have a fitted effect of over 55% in size
Target sequence (P08659 whole entry, looked up): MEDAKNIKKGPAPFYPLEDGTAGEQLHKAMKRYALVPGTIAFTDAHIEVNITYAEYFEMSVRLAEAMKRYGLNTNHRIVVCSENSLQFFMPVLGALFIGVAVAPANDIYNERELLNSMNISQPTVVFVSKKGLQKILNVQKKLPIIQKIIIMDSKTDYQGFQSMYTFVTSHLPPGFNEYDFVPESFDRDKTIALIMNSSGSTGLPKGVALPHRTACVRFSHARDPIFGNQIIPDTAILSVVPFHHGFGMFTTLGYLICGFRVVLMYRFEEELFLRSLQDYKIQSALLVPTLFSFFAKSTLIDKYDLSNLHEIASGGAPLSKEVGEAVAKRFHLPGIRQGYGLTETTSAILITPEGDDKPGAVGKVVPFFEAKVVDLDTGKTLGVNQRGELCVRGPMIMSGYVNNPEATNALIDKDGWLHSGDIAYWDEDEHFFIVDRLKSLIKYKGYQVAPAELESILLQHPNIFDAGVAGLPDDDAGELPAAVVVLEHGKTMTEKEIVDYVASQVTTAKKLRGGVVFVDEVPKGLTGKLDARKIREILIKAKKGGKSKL
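Biochemical qHTS of compounds, final roughly 60 µM downward over six points, against 10 nM purified firefly luciferase using Km concentrations of substrates (10 uM D-luciferin, 10 uM ATP) in Tris acetate pH 7.5 buffer; luminescence output.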
Rab9 prom act – qHTS Assay for Rab9 Promoter Activators | Huh7 Rab9 promoter-luciferase reporter, luminescence, 24 h | Potency, µM (doses to about 9.22 µM), usual class: activators | 320,000 tested, 2.8% active | AID 485297, 2010; note: nearly all actives have a fitted effect of over 60% in size
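Stable Rab9-luc Huh7, 1500 cells/well, 2 h settle; cmpd in DMSO, 24 h, 37 °C/5% CO2; luciferase reagent 10 min RT; luminescence.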
Large screens that a line does not name were inactive. Unless noted, calls come from the whole dose curve; as a rule, active = well fitted curve in the direction sought with a large enough effect; inconclusive = small, poorly fitted or top-dose-only effect, or another doubt; inactive = no such curve, though single readings can be large; an effect the other way counts as inactive or inconclusive.

CCOc1cccc(/C=C/c2ccc3cccc(O)c3n2)c1OC	ELG1 genotox 21µM, NPC1 prom act 3.2µM, FLuc modulator 4.8µM (no result: SMN2 splice enh)
COc1cc(OC)c2c(=O)c(-c3ccccc3)coc2c1	SMN2 splice enh 11µM (no result: uPA surface inh, ELG1 genotox, NPC1 prom act, FLuc modulator, Rab9 prom act)
CN(C)S(=O)(=O)Nc1ccc(NS(=O)(=O)N(C)C)c(S(=O)(=O)c2ccccc2)c1	none
COc1cccc(C2=NOC(C(=O)Nc3cccnc3Cl)C2)c1 (centres undefined)	none
COc1ccc2oc(-c3ccco3)cc(=O)c2c1	ELG1 genotox inconclusive, NPC1 prom act 2.5µM, SMN2 splice enh 11µM, FLuc modulator 12µM, Rab9 prom act 0.79µM
COc1ccccc1OCc1cc(C(=O)N2CCCC(OCc3cccnc3)C2)no1 (centres undefined)	ELG1 genotox 8.2µM, NPC1 prom act 1.78µM, FLuc modulator 13.5µM, Rab9 prom act 2.51µM (no result: SMN2 splice enh)
O=C(Nc1cc(=O)[nH]c(=O)[nH]1)c1cc(Cl)ccc1Cl	uPA surface inh 3.5µM (no result: SMN2 splice enh)
Cc1cc(NCc2ccc(Cl)cc2)n2cnnc2n1	none (no result: uPA surface inh, ELG1 genotox, NPC1 prom act, Rab9 prom act)
Cc1cc(C)n(C(C)CC(=O)Nc2cccc(C#N)c2)n1 (centres undefined)	none (no result: uPA surface inh, ELG1 genotox, NPC1 prom act, SMN2 splice enh, Rab9 prom act)
CCc1cc2c(SCC(=O)O)ncnc2s1	none (no result: uPA surface inh)
COc1nc(-c2ccc(C)cc2)ccc1-c1noc(-c2ccco2)n1	ELG1 genotox inconclusive, NPC1 prom act inconclusive, FLuc modulator 19µM, Rab9 prom act inconclusive
CCN(CC(=O)Nc1ccc2c(c1)OCCO2)C(=O)c1cc(Cl)nc2ccccc12	none (no result: SMN2 splice enh)
CC(C)(C)S(=O)(=O)c1cnc2c(-c3ccc(Cl)cc3)cnn2c1N	FLuc modulator inconclusive
COc1cccc(NC(=O)NC2CCCCCCC2)c1	ELG1 genotox inconclusive, NPC1 prom act 3.5µM, FLuc modulator 11µM, Rab9 prom act inconclusive (no result: SMN2 splice enh)
Cc1ccccc1OCCOc1cccc(/C=N/NC(=O)Cc2nnc(N)s2)c1	NPC1 prom act 1.58µM, SMN2 splice enh 5.01µM, FLuc modulator inconclusive, Rab9 prom act 0.447µM
COc1ccc(CCNC(=O)c2nc(SCc3ccc(C)cc3)ncc2Cl)cc1OC	none (no result: uPA surface inh, ELG1 genotox, NPC1 prom act, Rab9 prom act)
CCNC(=O)Cn1c(-c2cccs2)cc2ccccc21	none (no result: uPA surface inh, ELG1 genotox, NPC1 prom act, SMN2 splice enh, Rab9 prom act)
COc1ccc(CNC(=O)C2CCN(C(=O)c3ccc(-n4ccc5ccccc54)s3)CC2)cc1	none (no result: uPA surface inh, ELG1 genotox, NPC1 prom act, SMN2 splice enh, Rab9 prom act)
Cc1ccc(S(=O)(=O)N2CCN(C(=O)COC(=O)COc3ccc(Cl)cc3C)CC2)c(C)c1	none (no result: ELG1 genotox, NPC1 prom act, SMN2 splice enh, FLuc modulator, Rab9 prom act)
O=C(Nc1ccsn1)c1ccc(Cl)cc1Cl	ELG1 genotox inconclusive, NPC1 prom act 3.2µM, FLuc modulator inconclusive, Rab9 prom act inconclusive (no result: SMN2 splice enh)
O=C(Cn1ccc([N+](=O)[O-])n1)N1CCCc2ccccc21	ELG1 genotox inconclusive, FLuc modulator 17µM
O=C(Nc1ccc(Br)cc1)N1CCc2ccccc2C1	ELG1 genotox inconclusive, NPC1 prom act 2.8µM, FLuc modulator 11µM, Rab9 prom act 2.8µM (no result: SMN2 splice enh)
CCCNc1c(F)c(F)c2c(C)c3ccccc3nc2c1F	ELG1 genotox inconclusive, NPC1 prom act inconclusive, FLuc modulator 6µM, Rab9 prom act inconclusive
CCN(CCCNC(=O)c1cc2c(=O)[nH]c3ccc(C)cc3c2s1)Cc1ccccc1	none (no result: uPA surface inh, ELG1 genotox, NPC1 prom act, Rab9 prom act)
CCc1ccccc1NC(=O)CN1C(=O)c2ccccc2Sc2ncccc21	none (no result: uPA surface inh, ELG1 genotox, NPC1 prom act, SMN2 splice enh, Rab9 prom act)
COc1ccc(C2CC2C(=O)c2ccccn2)cc1 (centres undefined)	NPC1 prom act inconclusive, FLuc modulator 17µM, Rab9 prom act inconclusive
Cc1cccc(N2CCN(CCCNc3ncnc4onc(-c5ccc(Cl)cc5)c34)CC2C)c1 (centres undefined)	none (no result: uPA surface inh, ELG1 genotox, NPC1 prom act, SMN2 splice enh, Rab9 prom act)
COc1cc(O)cc2occ(-c3ccc(O)cc3)c(=O)c12	uPA surface inh inconclusive, FLuc modulator inconclusive (no result: SMN2 splice enh)
CCCN(CCC)C(=O)Cn1c(=O)n(-c2cccc(C)c2)c(=O)c2c1c1cc(OC)ccc1n2C	none (no result: uPA surface inh, ELG1 genotox, NPC1 prom act, Rab9 prom act)
Cc1ccnc(SCC(=O)N2CCc3ccccc32)n1	ELG1 genotox inconclusive, NPC1 prom act 3.16µM, FLuc modulator inconclusive, Rab9 prom act 2.82µM (no result: SMN2 splice enh)
Cn1c(N)c(C(=O)Nc2cccc(Cl)c2)c(=O)n(C)c1=O	FLuc modulator 5.36µM (no result: SMN2 splice enh)
